The values that follow come from PubChem BioAssay (EPA / NIEHS).

Assay [1] has as its target Bile acid receptor (Homo sapiens) (UniProt Q96RI1). Briefly: ATG_IR1_CIS: Attagene CIS-FACTORIAL HepG2 Assay for human Nuclear Receptor Subfamily 1 Group H Member 4 (NR1H4), IR1 submotif (AID 2282946). As to conditions: IR1 reporter transcription, actives raise or lower the signal. The essentials:
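Cells (human HepG2) carry transiently transfected cis-promoter reporter transcription units. Compounds are incubated 24 h, total RNA is reverse-transcribed and amplified, and labelled fragments are resolved by capillary electrophoresis. Curves use DMSO as baseline.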

Assay [2] can be described thus: ATG_GRE_CIS: Attagene CIS-FACTORIAL HepG2 Assay for human Glucocorticoid Response Elements (GRE) (AID 2282947). To be noted: HepG2 GRE cis-reporter, Attagene multiplex mRNA; actives raise or lower the signal. The gist of the method: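 Assay uses human hepatoma HepG2 cells transfected with cis-promoter reporter units, exposed 24 h. mRNA from reporters detected by RT-PCR plus capillary electrophoresis; DMSO serves as negative control and baseline.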

The nature of assay [3]: ATG_M_32_CIS: Attagene CIS-FACTORIAL HepG2 Assay for M32 Transcription Factor (Internal Marker) (AID 2282949).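 Note: background control marker of the multiplexed CIS panel rather than a real target.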 As to conditions: HepG2 Attagene cis-factorial M32 reporter, mRNA; actives raise or lower the signal. The gist of the method: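 Internal background marker read-out: RT-PCR/capillary electrophoresis fluorescence of reporter transcripts from transiently transfected HepG2 cells after 24 h chemical exposure. Activity fitted bidirectionally relative to DMSO negative control.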

Assay [4] is described as follows: ATG_M_06_CIS: Attagene CIS-FACTORIAL HepG2 Assay for M06 Transcription Factor (Internal Marker) (AID 2282950). As to conditions: HepG2 Attagene CIS-FACTORIAL M06 internal marker reporter; actives raise or lower the signal. The gist of the method: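 Internal background marker within multiplexed cis-reporter HepG2 system. Cells transiently transfected, dosed 24 h; reporter mRNA measured by RT-PCR, HpaI digestion and capillary electrophoresis. Bidirectional fit relative to DMSO.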

In assay [5] the target is Hypoxia-inducible factor 1-alpha (Homo sapiens) (UniProt Q16665). The assay is described as follows: ATG_HIF1a_CIS: Attagene CIS-FACTORIAL HepG2 Assay for human Hypoxia Inducible Factor 1 (HIF1A) (AID 2282951). To be noted: HepG2 Attagene cis-factorial HIF1a reporter transcription; actives raise or lower the signal. The gist of the method:
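HepG2, transient cis-reporter library, 24 h dosing. RNA → RT (oligo dT) → PCR → 6-FAM primer extension → HpaI → CE. Bidirectional curve fit vs DMSO.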

For assay [6], the target named is Heat shock factor protein 1 (Homo sapiens) (UniProt Q00613). The assay is described as follows: ATG_HSE_CIS: Attagene CIS-FACTORIAL HepG2 Assay for human Heat Shock Transcription Factor 1 (HSE) (AID 2282953). As to conditions: HepG2 HSE cis-reporter, Attagene RNA transcription; actives raise or lower the signal. The essentials:
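HepG2 cells transfected with cis-promoter reporter units sensing endogenous transcription factor activity; reporter mRNA quantified 24 h post-dose by RT-PCR and capillary electrophoresis of 6-FAM-labelled products. Bidirectional fitting against DMSO.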

Assay [7] can be described thus: ATG_MRE_CIS: Attagene CIS-FACTORIAL HepG2 Assay for human Metal Responsive Element (MRE) (AID 2282954). As to conditions: HepG2 MRE cis-reporter transcription, Attagene multiplex; actives raise or lower the signal. The essentials:
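After a 24 h chemical exposure, transiently transfected HepG2 cells yield RNA whose reporter sequences are amplified, FAM-labelled and sized by capillary electrophoresis. Curves are fitted bidirectionally relative to DMSO.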

Assay [8] concerns the target Paired box protein Pax-6 (Homo sapiens) (UniProt P26367). Briefly: ATG_Pax6_CIS: Attagene CIS-FACTORIAL HepG2 Assay for human Paired Box 6 (PAX6) (AID 2282956). To be noted: HepG2 CIS-FACTORIAL PAX6 reporter transcription, RNA readout; actives raise or lower the signal. The essentials: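 HepG2 cells transiently transfected with multiplexed cis-promoter reporter units (endogenous TF activity) were dosed for 24 h. Reporter mRNA was quantified by RT-PCR, 6-FAM labeling, HpaI digestion and capillary electrophoresis; bidirectional fitting versus DMSO baseline.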

Assay [9] is described as follows: ATG_PXRE_CIS: Attagene CIS-FACTORIAL HepG2 Assay for human Pregnane X Receptor Element (PXRE) (AID 2282957). As to conditions: HepG2 Attagene CIS-FACTORIAL PXRE reporter, mRNA; actives raise or lower the signal. The essentials: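 Multiplexed cis-reporter assay in transiently transfected human HepG2 cells; 24 h chemical exposure. Reporter transcripts quantified by RT-PCR with fluorescent labeling and capillary electrophoresis.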

A short description of assay [10]: ATG_RORE_CIS: Attagene CIS-FACTORIAL HepG2 Assay for human RAR-related Orphan Receptor Element (RORE) (AID 2282959). To be noted: HepG2 Attagene cis-factorial RORE reporter, mRNA; actives raise or lower the signal. The gist of the method: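 Multiplexed reporter assay measuring mRNA induction from a cis promoter element in transiently transfected HepG2 cells after 24 h treatment. Detection via RT-PCR and capillary electrophoresis fluorescence; DMSO serves as baseline.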

Assay [11] in a line: ATG_Sox_CIS: Attagene CIS-FACTORIAL HepG2 Assay for human SRY-box transcription factor (SOX) (AID 2282960). To be noted: HepG2 Attagene cis-factorial SOX reporter, mRNA; actives raise or lower the signal. The essentials: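 Cells were transfected with reporter constructs under cis-regulatory promoters, then exposed to chemicals for 24 h. Reporter transcripts were quantified by fluorescence after RT-PCR and capillary electrophoresis; activity was fitted in both directions against DMSO.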

Assay [12] can be described thus: ATG_SREBP_CIS: Attagene CIS-FACTORIAL HepG2 Assay for human Sterol Regulatory Element Binding (SREBP) (AID 2282962). To be noted: HepG2 Attagene cis-factorial SREBP reporter, mRNA; actives raise or lower the signal. The essentials: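 HepG2 cells transiently transfected with multiplexed cis-element reporter units report endogenous transcription factor activity. After 24 h of chemical exposure, reporter mRNA was quantified by RT-PCR, 6-FAM labelling, HpaI digestion and capillary electrophoresis; bidirectional fits used DMSO as baseline.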

For assay [13], the target named is Signal transducer and activator of transcription 3 (Homo sapiens) (UniProt P40763). Briefly: ATG_STAT3_CIS: Attagene CIS-FACTORIAL HepG2 Assay for human Signal Transducer and Activator of Transcription 3 (STAT3) (AID 2282963). To be noted: HepG2, Attagene cis-factorial STAT3 reporter transcription; actives raise or lower the signal. The gist of the method:
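After a 24 h compound incubation, total RNA from MRTU-transfected HepG2 cells was converted to cDNA and reporter sequences PCR-amplified, labelled and profiled by capillary electrophoresis. Gain and loss of signal were referenced to DMSO.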

A short description of assay [14]: ATG_TA_CIS: Attagene CIS-FACTORIAL HepG2 Assay for human TA Basal Promoter (AID 2282964). To be noted: HepG2 Attagene CIS-factorial TA basal promoter reporter; actives raise or lower the signal. The essentials: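 HepG2 cells transiently transfected with multiple reporter units under cis promoter elements, reporting endogenous transcription factor activity; this endpoint tracks the TA basal promoter as background control. Reporter mRNA after 24 h dosing measured by RT-PCR/capillary electrophoresis; bidirectional fits versus DMSO.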

Assay [15] in a line: ATG_TCF_b_cat_CIS: Attagene CIS-FACTORIAL HepG2 Assay for human T-Cell-Factor with beta-catenin (TCF/b-cat) (AID 2282965). As to conditions: HepG2 TCF/beta-catenin cis-reporter transcription, actives raise or lower the signal. The gist of the method:
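Endogenous transcription factor activity is captured through cis-promoter reporter constructs transiently introduced into human HepG2 liver cells. Induced reporter mRNA is measured after 24 h and fitted bidirectionally relative to DMSO.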

The nature of assay [16]: ATG_PBREM_CIS: Attagene CIS-FACTORIAL HepG2 Assay for human Phenobarbital-responsive Enhancer Module (PBREM) (AID 2282955). As to conditions: HepG2 PBREM cis-reporter, Attagene multiplexed transcription; actives raise or lower the signal. The gist of the method: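 HepG2, transient MRTU transfection, 24 h dosing; RNA → oligo(dT) RT → PCR → 6-FAM extension → HpaI → CE. Bidirectional fit vs DMSO.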

In assay [17] the target is Transcription factor Sp1 (Homo sapiens) (UniProt P08047). Briefly: ATG_Sp1_CIS: Attagene CIS-FACTORIAL HepG2 Assay for human Specificity Protein 1 (Sp1) (AID 2282961). As to conditions: HepG2 Sp1 cis-reporter transcription, actives raise or lower the signal. The gist of the method:
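Measures mRNA induction of an Sp1-linked reporter in HepG2 cells 24 h post-dosing. Multiplexed reporters read by RT-PCR and capillary electrophoresis; DMSO serves as negative control and baseline.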

Assay [18] deals with Hepatocyte nuclear factor 6 (Homo sapiens) (UniProt Q9UBC0). The assay is described as follows: ATG_HNF6_CIS: Attagene CIS-FACTORIAL HepG2 Assay for human Hepatocyte Nuclear Factor 6 (HNF6) (AID 2282952). As to conditions: HepG2 Attagene cis-factorial HNF6 reporter transcription; actives raise or lower the signal. The essentials: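 Cells are HepG2 carrying transiently transfected cis-promoter reporter units. Treatment lasts 24 h, after which reporter transcripts are reverse-transcribed, amplified, FAM-labelled and sized by capillary electrophoresis. DMSO serves as baseline.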

Assay [19] can be described thus: ATG_PPRE_CIS: Attagene CIS-FACTORIAL HepG2 Assay for human Peroxisome Proliferator-activated Response Element (PPRE) (AID 2282958). To be noted: HepG2 PPRE cis-element reporter, Attagene transcription factor profiling; actives raise or lower the signal. The essentials:
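Transcript-level reporter induction in transfected HepG2 cells after 24 h chemical exposure, quantified by fluorescence from RT-PCR products separated by capillary electrophoresis.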

A short description of assay [20]: ATG_ISRE_CIS: Attagene CIS-FACTORIAL HepG2 Assay for human Interferon Regulatory Factor 1 (IRF1) binding to an Interferon-Stimulated Response Element (ISRE) (AID 2282948). As to conditions: HepG2 ISRE cis-reporter (Attagene), mRNA transcription readout; actives raise or lower the signal. The gist of the method: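 HepG2 cells transiently transfected with multiplexed cis-promoter reporter units; after 24 h compound exposure, reporter mRNA quantified by RT-PCR, FAM labelling, HpaI digestion and capillary electrophoresis. Bidirectional fit versus DMSO baseline.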

Active and inactive are the calls of the source. Rule for the calls: active = hit-call score of the fitted dose curve at least 0.9, where 1 is the maximum; inactive = score below 0.9.

Sequence of Hypoxia-inducible factor 1-alpha (Homo sapiens) (Q16665 whole entry, looked up): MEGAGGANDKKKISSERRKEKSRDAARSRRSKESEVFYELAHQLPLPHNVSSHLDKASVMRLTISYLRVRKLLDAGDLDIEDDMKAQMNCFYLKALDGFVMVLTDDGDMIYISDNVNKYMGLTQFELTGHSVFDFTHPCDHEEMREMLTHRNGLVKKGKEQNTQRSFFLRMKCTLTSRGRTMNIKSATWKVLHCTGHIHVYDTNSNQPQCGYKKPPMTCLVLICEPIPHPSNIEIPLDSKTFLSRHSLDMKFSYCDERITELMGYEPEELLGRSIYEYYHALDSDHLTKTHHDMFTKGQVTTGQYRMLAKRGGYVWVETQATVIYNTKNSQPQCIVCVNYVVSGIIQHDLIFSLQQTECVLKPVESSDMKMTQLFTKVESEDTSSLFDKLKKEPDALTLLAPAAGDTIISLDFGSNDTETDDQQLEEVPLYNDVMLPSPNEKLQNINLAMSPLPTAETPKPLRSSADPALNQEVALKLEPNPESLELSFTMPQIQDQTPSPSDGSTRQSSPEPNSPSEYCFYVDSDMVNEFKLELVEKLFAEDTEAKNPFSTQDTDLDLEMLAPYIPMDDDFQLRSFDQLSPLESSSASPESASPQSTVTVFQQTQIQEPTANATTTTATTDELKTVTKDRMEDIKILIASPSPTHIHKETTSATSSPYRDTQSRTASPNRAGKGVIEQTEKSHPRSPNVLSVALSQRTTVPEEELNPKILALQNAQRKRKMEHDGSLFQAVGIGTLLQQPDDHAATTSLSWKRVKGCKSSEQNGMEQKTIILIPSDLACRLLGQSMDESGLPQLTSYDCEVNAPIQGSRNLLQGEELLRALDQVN
Sequence of Paired box protein Pax-6 (Homo sapiens) (P26367 whole entry, looked up): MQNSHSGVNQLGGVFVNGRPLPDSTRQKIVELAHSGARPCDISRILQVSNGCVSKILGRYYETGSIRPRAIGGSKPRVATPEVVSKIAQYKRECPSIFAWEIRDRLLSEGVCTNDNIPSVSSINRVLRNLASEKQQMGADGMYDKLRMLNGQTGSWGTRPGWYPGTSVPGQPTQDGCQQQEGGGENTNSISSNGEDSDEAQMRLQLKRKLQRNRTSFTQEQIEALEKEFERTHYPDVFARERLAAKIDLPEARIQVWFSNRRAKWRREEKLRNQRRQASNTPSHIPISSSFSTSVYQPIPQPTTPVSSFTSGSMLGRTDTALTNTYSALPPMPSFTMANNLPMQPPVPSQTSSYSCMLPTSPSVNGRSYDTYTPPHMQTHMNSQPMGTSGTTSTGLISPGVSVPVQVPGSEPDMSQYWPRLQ
Sequence of Transcription factor Sp1 (Homo sapiens) (P08047 whole entry, looked up): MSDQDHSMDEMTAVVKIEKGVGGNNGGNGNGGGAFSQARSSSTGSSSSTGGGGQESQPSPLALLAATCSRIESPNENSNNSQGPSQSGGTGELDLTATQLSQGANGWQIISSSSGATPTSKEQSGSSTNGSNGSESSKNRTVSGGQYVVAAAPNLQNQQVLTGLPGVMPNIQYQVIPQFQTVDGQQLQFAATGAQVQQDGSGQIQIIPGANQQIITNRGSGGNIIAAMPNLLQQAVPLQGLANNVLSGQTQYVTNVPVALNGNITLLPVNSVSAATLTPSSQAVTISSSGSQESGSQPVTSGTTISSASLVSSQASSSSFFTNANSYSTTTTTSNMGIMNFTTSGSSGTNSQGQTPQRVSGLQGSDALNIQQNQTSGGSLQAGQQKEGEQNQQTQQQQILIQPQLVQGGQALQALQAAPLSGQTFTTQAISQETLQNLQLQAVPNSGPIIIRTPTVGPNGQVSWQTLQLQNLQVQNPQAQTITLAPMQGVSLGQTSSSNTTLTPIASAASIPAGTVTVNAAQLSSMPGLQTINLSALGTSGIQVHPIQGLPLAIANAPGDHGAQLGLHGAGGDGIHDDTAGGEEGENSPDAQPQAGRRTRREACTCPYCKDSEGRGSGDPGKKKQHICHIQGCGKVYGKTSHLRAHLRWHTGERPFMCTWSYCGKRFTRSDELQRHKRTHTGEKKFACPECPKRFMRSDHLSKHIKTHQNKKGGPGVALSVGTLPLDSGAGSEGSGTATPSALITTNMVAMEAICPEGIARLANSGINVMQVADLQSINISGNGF
Sequence of Hepatocyte nuclear factor 6 (Homo sapiens) (Q9UBC0 whole entry, looked up): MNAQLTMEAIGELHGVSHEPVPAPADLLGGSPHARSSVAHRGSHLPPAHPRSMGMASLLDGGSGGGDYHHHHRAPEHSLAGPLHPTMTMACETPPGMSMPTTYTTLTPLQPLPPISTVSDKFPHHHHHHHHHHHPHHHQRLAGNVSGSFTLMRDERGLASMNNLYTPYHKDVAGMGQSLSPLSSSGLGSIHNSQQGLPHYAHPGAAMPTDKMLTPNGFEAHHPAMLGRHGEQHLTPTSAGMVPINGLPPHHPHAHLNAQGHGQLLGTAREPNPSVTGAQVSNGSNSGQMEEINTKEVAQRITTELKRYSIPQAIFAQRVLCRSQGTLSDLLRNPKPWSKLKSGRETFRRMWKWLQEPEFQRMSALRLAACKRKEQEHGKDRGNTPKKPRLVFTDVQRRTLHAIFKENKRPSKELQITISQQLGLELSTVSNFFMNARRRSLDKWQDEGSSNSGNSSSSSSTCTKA
Sequence of Bile acid receptor (Homo sapiens) (Q96RI1 whole entry, looked up, the tested form may be a part): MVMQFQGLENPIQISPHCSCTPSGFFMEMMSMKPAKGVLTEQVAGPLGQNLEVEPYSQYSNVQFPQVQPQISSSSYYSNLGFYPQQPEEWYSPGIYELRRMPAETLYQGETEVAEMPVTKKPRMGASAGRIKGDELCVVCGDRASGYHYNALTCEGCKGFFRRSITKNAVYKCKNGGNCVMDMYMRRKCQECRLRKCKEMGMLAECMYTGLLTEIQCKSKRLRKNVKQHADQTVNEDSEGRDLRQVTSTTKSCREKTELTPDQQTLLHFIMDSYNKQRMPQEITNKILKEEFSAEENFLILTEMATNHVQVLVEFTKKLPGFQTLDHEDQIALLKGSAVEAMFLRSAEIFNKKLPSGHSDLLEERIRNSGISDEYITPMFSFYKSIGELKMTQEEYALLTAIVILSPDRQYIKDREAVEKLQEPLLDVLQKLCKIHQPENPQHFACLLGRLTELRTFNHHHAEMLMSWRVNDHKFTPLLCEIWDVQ
Sequence of Signal transducer and activator of transcription 3 (Homo sapiens) (P40763 whole entry, looked up): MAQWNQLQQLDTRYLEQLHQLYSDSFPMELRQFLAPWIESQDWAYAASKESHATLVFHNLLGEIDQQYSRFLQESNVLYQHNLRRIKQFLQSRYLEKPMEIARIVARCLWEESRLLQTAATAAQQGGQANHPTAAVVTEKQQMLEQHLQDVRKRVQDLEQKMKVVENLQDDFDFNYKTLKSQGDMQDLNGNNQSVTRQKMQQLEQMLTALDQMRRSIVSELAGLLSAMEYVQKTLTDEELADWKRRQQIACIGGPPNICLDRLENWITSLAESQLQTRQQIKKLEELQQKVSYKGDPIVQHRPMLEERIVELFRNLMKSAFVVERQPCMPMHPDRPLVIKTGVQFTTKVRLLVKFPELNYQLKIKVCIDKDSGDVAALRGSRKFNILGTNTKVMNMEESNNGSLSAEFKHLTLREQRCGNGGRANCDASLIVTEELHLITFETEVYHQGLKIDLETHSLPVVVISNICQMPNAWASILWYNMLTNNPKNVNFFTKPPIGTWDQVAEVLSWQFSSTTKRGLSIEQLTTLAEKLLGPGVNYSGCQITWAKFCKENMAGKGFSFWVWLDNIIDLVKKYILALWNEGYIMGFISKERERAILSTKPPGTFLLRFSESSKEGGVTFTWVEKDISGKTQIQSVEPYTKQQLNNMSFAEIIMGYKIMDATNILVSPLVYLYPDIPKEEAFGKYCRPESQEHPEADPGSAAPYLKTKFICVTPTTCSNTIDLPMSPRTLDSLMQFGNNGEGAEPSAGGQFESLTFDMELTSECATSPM
Sequence of Heat shock factor protein 1 (Homo sapiens) (Q00613 whole entry, looked up): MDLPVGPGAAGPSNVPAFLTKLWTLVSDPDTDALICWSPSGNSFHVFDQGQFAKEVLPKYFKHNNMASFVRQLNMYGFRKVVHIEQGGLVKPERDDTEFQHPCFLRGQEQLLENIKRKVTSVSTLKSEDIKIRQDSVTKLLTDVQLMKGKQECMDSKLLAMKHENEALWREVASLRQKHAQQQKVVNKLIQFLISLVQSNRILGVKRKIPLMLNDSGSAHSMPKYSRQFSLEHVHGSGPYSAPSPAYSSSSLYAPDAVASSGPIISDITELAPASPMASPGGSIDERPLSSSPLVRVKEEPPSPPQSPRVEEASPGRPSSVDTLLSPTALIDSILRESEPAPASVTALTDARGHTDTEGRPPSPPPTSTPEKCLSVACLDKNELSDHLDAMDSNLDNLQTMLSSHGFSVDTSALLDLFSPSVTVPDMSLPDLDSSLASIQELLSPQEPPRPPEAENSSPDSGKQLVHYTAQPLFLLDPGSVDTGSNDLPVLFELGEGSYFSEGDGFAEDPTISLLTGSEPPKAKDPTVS

Consider `OC1OCCOC1O` (stereo not drawn), for which the result in assay [1], in [2], in assay [3], in assay [4], in [5] and in assay [6] was inactive. Besides, the result in [7], in assay [8], in assay [9], in assay [10], in assay [11] and in assay [12] was inactive. Moreover, the compound was called inactive in assay [13], in assay [14] and in assay [15].
As to `CC(C)(C)c1ccc(-c2ccc(C(C)(C)C)cc2)cc1`, the call in assay [1], in [2], in assay [3], in assay [4], in assay [5] and in assay [7] was inactive. Also, the result in [16], in [8], in assay [10], in assay [17], in assay [13] and in [15] was inactive.
Consider `O=Nc1ccc(O)cc1`, for which the outcome in assay [1], in assay [2], in assay [3], in assay [4], in assay [5] and in assay [18] was inactive. Besides, the compound was called inactive in assay [6], in assay [7], in assay [8], in assay [9], in [19] and in [10]. In addition, the outcome in [11], in assay [17], in assay [12], in assay [13] and in [15] was inactive.
Turning to `Cc1cnc(NC(=O)C2=C(O)c3ccccc3S(=O)(=O)N2C)s1`, the compound was called inactive in [1], in assay [2], in assay [3], in [4], in [6] and in [7]. The result in assay [8], in assay [19], in assay [10], in [11], in assay [17] and in [12] was inactive. Moreover, the compound was called inactive in assay [13] and in assay [15].
As to `COC(=O)c1sccc1S(N)(=O)=O`, the compound was classed as inactive in assay [1], in [2], in [3], in assay [5], in assay [18] and in assay [6]. Also, the compound was classed as inactive in assay [7], in assay [16], in [8], in [19], in [11] and in [17]. Moreover, the compound was called inactive in [12], in assay [13], in [14] and in assay [15]. Besides, the half-maximal activity concentration (AC50) in assay [9] is 79.3 µM (active).
On to `O=P(O)(O)Oc1ccccc1`, for which the outcome in assay [1], in [2], in assay [20], in assay [3], in assay [5] and in assay [18] was inactive. Further, the outcome in assay [6], in assay [7], in assay [8], in [9], in assay [10] and in assay [11] was inactive. In addition, the outcome in [17], in [12], in [13] and in assay [14] was inactive.
Consider `C(=CC=Nc1ccccc1)C=CNc1ccccc1`, for which the compound was called inactive in assay [1], in assay [20], in assay [3], in [4], in [5] and in assay [18]. For the same compound, the call in [6], in assay [7], in assay [16], in assay [8], in assay [19] and in [10] was inactive. Besides, the result in assay [11], in assay [17], in [12], in assay [14] and in assay [15] was inactive. For the same compound, the half-maximal activity concentration (AC50) in [9] was 32.3 µM (active).
Consider `O=c1n(CCO)c(=O)n(CCO)c(=O)n1CCO`, for which the outcome in [1], in [20], in assay [3], in assay [4], in assay [5] and in [18] was inactive. For the same compound, the call in assay [6], in assay [7], in assay [16], in assay [8], in assay [9] and in [19] was inactive. In addition, the result in [10], in [11], in [17], in [12], in assay [13] and in assay [14] was inactive. Moreover, the result in assay [15] was inactive.

For orientation: AC50 means the concentration giving half of the maximal activity seen.
